gsp agonist – agonists of gsp mutant (McCune-Albright syndrome) | gsp mutant cells, cAMP HTRF, 30 min | Potency, µM (series often up to 76.9 µM), without a hit: top-dose activation (cAMP increase), hits mostly activators | 340,000 tested, 0.13% active | AID 624287; active = well fitted activation curve with a large enough effect; inconclusive = small, poorly fitted or top-dose-only effect, or another doubt; inactive = no such curve, though single readings can be large or run the other way; cell line not stated here;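 note: phosphodiesterase inhibitor Ro 20-1724 added with compounds to block cAMP breakdown; potency is the fitted concentration of half-maximal effect; nearly all actives have a fitted effect of over 60% in size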
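Cells in DMEM/10% FBS with G418 were pretreated with compounds in DMSO plus […] (300 uM stock) for 30 min at 37C. cAMP was measured by HTRF (cAMP-d2 plus anti-cAMP antibody-K) after 30 min at room temperature.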
RXFP1 antag – blocks the human relaxin receptor RXFP1; Q9HBX9; HEK293-RXFP1, relaxin-stimulated cAMP HTRF, 30 min; active compounds read low; activity change, negative = inhibition, % at 57.5 µM; 350,000 tested, 0.59% active;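 active = activity change of -60% or lower, but not beyond a set lower limit; inconclusive = change between -60% and -40%, or beyond the set limit; inactive = change above -40%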; note: % is set by controls: 0 for no effect and ±100 for the full control effect
RXFP1 agonist – activates the human relaxin receptor RXFP1; Q9HBX9; HEK293T-RXFP1 cAMP TR-FRET, 30 min; response scale: percent of porcine relaxin response, buffer zero; Potency, µM (series often up to 57.5 µM), for the others: at the top dose activation, most hits filed as activators; 370,000 tested, 0.3% active; AID 2676; active = well fitted activation curve with a large enough effect; inconclusive = small, poorly fitted or top-dose-only effect; note: potency is the fitted concentration of half-maximal effect; % is set by controls: 0 for no effect and ±100 for the full control effect; nearly all actives have a fitted effect of over 60% in size
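cAMP rise read by TR-FRET after 30 min, 37C compound exposure (up to 58 uM) in RXFP1-transfected HEK293 cells with Ro 20174 present. EC50 from Hill-equation fits, with 29 nM porcine relaxin as 100% and buffer as basal.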
gsp antagonist – gsp mutant antagonism. gsp-mutant cells, cAMP HTRF, 30 min. Potency, µM (titrated, usually from 76.9 µM), for inactives: at the top dose activity change, negative = inhibition, usual class: inhibitors. 340,000 tested, 0.4% active; calls by dose curve; cell line not stated here;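 note: intracellular cAMP measured with PDE inhibitor Ro 20-1724 present during compound exposure; potency is the fitted concentration of half-maximal effect; % is set by controls: 0 for no effect and ±100 for the full control effect; nearly all actives have a fitted effect of over 65% in size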
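Measurement of cellular cAMP by homogeneous time-resolved fluorescence following a 30 min compound exposure at 37C. The PDE inhibitor […] was present throughout; the assay buffer was DPBS with 0.05% BSA and 0.005% Tween 20.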
pAkt inh – Akt phosphorylation inhibition | Neuro2A IGF-stimulated pAkt S473 HTRF, 20 min; active compounds read low | activity change, % for hits at 50 µM | 360,000 tested, 0.32% active; in the data active = activity change below about -80%; inconclusive = mostly about -51% to -80%; note: % is set by controls: 0 for no effect and ±100 for the full control effect
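Neuro2A cells in DMEM with 0.5% FBS, overnight at 37 deg C, given compound at single 50 µM final, then IGF (6 nM final) for 20 min at 37 deg C. Lysed; phospho-Akt Ser473 by HTRF after 24 h, 665/615 ratio.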
* = called active by the depositor; i = inactive; ? = inconclusive; . = not tested or not shown; ! = not active in a repeat; [ ] = another dose, or the depositor's remark. The list is not random: actives were taken first. Their share in the collection is about 1.2%.

SMILES | gsp agonist | RXFP1 antag | RXFP1 agonist | gsp antagonist | pAkt inh
Cc1nc2sccn2c(=O)c1CCN1CCC(=C(c2ccc(F)cc2)c2ccc(F)cc2)CC1 | . | -66.8* | 3.8% | ? | i
Cc1c(C(=O)OCC2CCCO2)[nH]c2c1C(=O)CC(c1ccc(N(C)C)cc1)C2 (centres undefined) | -25.6% | -35.4 | -0.6% | 39.8µM* | i
COC(=O)c1ccc(NC(=O)C(=O)N2CCN(C(=S)Nc3cccc(OC)c3)CC2)cc1 | 7.5% | 2.5 | 0.0% | -12.3% | i
COC(=O)C1(C)NC(c2cccs2)C2C(=O)N(c3ccc(F)cc3)C(=O)C21 (centres undefined) | -11.9% | 2.0 | 0.5% | 14.6% | -107.2%*
Cc1occc1C(=O)Nc1cccc(C(F)(F)F)c1 | 31.5% | -3.2 | ? | 3.7% | i
CCOC(=O)c1ccccc1NC(=O)c1c(O)c2ccccc2n(CC)c1=O | 10.4% | -13.8 | 0.1% | 5.7%[15.4 µM] | i
CC(C)OC(=O)C(C(=O)C(F)(F)F)c1cc(NS(=O)(=O)c2ccc3ccccc3c2)c2ccccc2c1O (centres undefined) | -26.2% | -85.5* | 0.9% | -10.8% | i
CCOC(=O)c1c(C)nc2sc3c(=O)n(-c4ccc(C(C)=O)cc4)cnc3c2c1-c1ccc(OC)cc1 | 5.4% | -10.3 | 1.0% | 0.5% | -108.0%*
COc1ccc(CCn2c(=N)c(C(=O)NCC3CCCO3)cc3c(=O)n4cccc(C)c4nc32)cc1 (centres undefined) | ? | -0.9 | 17.8µM* | 5.1% | i
O=C(COCCOCCOCC(=O)Nc1c(I)cc(I)c(C(=O)O)c1I)Nc1c(I)cc(I)c(C(=O)O)c1I | . | -6.2 | . | . | .
Cc1c(C(=O)/C=C/N(C)C)nnn1-c1ccc(Cl)cc1Cl | 0.5%[15.4 µM] | -64.0* | 4.9% | -1.1% | i
COc1cc(CNCc2cccc3ccccc23)cc(OC)c1 | -13.3% | 1.0 | 3.9% | 50.1µM* | i
COc1cc(OC)cc(C(=O)NCCOC23CC4CC(CC(C4)C2)C3)c1 | 2.51µM* | -5.9 | 0.8% | -15.7% | i
Cc1ccc(C(=O)NCC(=O)OCCOc2ccccc2Cl)cc1 | -27.9%[15.4 µM] | -83.7* | 0.4% | -0.8% | i
CCOC(=O)c1cccc(NC(=O)CCc2c(C)nn(-c3ccc(N4CCCCC4)nn3)c2C)c1 | . | 12.0 | 0.5% | . | .
COc1cccc(NC(=O)CN(C)C(=O)c2cc(-c3ccc(F)cc3)nc3ccccc23)c1 | -18.4% | ? | -2.0% | 39.8µM* | i
CCOCCCNC(=O)c1cccs1 | ? | 5.2 | 0.8% | 0.4% | -115.8%*
COc1ccc2c(c1)c(=O)c(C(=O)c1ccc(C)cc1)cn2Cc1ccccc1F | . | -15.8 | 1.4% | . | .
CSc1ccc(CCNC(=O)CCc2nnc3ccc(N4CCOCC4)nn23)cc1 | 15.8µM* | . | 25.5% | 2.2% | i
CCc1nc(N2CCN(C(=S)NCCCOC)CC2)c2c3c(sc2n1)CCCC3 | -7.4% | -2.3 | 3.4% | 7.08µM* | i
CCOC(=O)C1=C(CN2CCN(c3ccc(Cl)cc3)CC2)NC(=O)NC1c1ccc(OC)cc1 (centres undefined) | . | -8.0 | -2.9% | . | .
CCOc1cc(-c2ccc(OC(=O)c3ccccc3Cl)c(OC)c2)cc(=O)c2c(C)oc(C)c12 | . | -73.0* | -0.7% | . | .
CCOc1ccc(NCc2cccn2-c2nnc(N3CCC(C(=O)NCCc4ccc(OC)c(OC)c4)CC3)s2)cc1 | . | -1.5 | -2.0% | . | .
Cc1ccc(NC(=O)NCC2CC2(Cl)Cl)cc1 (centres undefined) | -12.1% | 2.2 | -0.7% | 1.4% | i
CCOC(=O)C(=O)CCCCCCl | . | 3.1 | . | . | .
SMILES | gsp agonist | RXFP1 antag | RXFP1 agonist | gsp antagonist | pAkt inh
O=C1CCSC2(C(=O)N(Cc3ccc(F)cc3)c3ccccc32)N1c1cccc(F)c1 (centres undefined) | . | ? | -1.1% | . | .
CC(=O)N1CCc2cc(Br)cc(S(=O)(=O)N3CCN(c4cccc(C)c4)C(C)C3)c21 (centres undefined) | . | -5.1 | 1.0% | . | .
Cc1ccc(O)c(C(=O)c2cc(C#N)c(=O)n(Cc3ccccc3)c2)c1 | -11.1% | -90.3* | 0.6% | -17.3% | i
CCS(=O)(=O)N1CCCC(C(=O)NCCOC)C1 (centres undefined) | . | . | 0.3% | . | .
CN1C(=O)CC(N2CCC(c3nc4ccccc4s3)CC2)C1=O (centres undefined) | 5.1% | 6.2 | -1.9% | 13.6% | i
CCc1ccc(-c2nc(CN3CCC(C(=O)NCCN(CC)c4ccccc4)CC3)c(C)o2)cc1 | -50.5% | -6.7 | -2.8% | 18.4% | i
CCOc1ccc(/C(O)=C2/C(=O)C(=O)N(CCOCCO)C2c2cccnc2)cc1 (centres undefined) | 12.6µM* | 41.8 | ? | 18.3% | i
COc1ccc(NC(=O)c2cccc(N3C(=O)C4C5C=CC(C5)C4C3=O)c2)c(OC)c1 (centres undefined) | -2.2% | 7.2 | -0.3% | -1.5% | i

Source: PubChem (National Center for Advancing Translational Sciences (NCATS))
